The results in this text go back to PubChem BioAssay (NCATS).

Values joined by “and” are separate entries in the source; they are usually repeats but may differ in a detail not shown here. Identical values can stand only once. Inconclusive results are not listed. Some compounds were tested as several samples or in several runs, with calls that do not always agree. Active and inactive are the calls of the source. Unless noted, calls follow the shape of the dose curve; as a rule, active = well fitted curve in the direction sought with a large enough effect; inconclusive = small, poorly fitted or top-dose-only effect, or another doubt; inactive = no such curve, though single readings can be large; an effect the other way counts as inactive or inconclusive.

For test [1], the target named is Cytochrome P450 3A4 (Homo sapiens) (UniProt P08684). Briefly: qHTS Assay for Inhibitors and Substrates of Cytochrome P450 3A4 (AID 884). Also: nearly all actives have a fitted effect of over 50% in size. Also: potency is read from the fitted curve at half-maximal effect. As to activity change, negative = inhibition: % is scaled to controls: 0 for no effect and ±100 for the full control effect. The gist of the method:
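20 nM human CYP3A4 with 25 uM Luciferin-PPXE (at KM) in 200 mM KPO4, preincubated 10 min with compound; NADPH regeneration started a 60 min RT reaction. Luciferin detected by luminescence, normalized to 57 uM ketoconazole as full inhibition.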
(In general: Quantitative high-throughput screening tests each substance at several concentrations.)

The target is the same in test [2]. Briefly: qHTS Assay for Activators of Cytochrome P450 3A4 (AID 885). Also: nearly all actives have a fitted effect of over 65% in size. The gist of the method:
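Steps: enzyme/substrate mix dispensed; compound added, 10 min RT; NADPH regeneration solution added, 60 min RT; luciferin detection buffer stops reaction; 20 min later luminescence measured.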

The nature of test [3]: Confirmation and Secondary Assay for Modulators of Hemoglobin Beta Chain Splicing at IVS2 654 locus (AID 910).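 Also: HeLa cells stably carrying EGFP split by mutant beta-globin IVS2-654 intron; % of control where 0% means no effect.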 The essentials: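 HeLa cells stably expressing EGFP interrupted by β-globin IVS2-654 intron, seeded overnight in Opti-MEM/2% FCS, then treated 2 days at 37 °C. Restored splicing read as total peak GFP intensity per well by laser scanning cytometry (488 nm excitation, 500–520 nm emission); 500 nM antisense PNA as control.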

A short description of test [4]: Confirmation and Secondary Assay for Modulators of Hemoglobin Beta Chain Splicing at IVS2 705 locus (AID 930).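 Also: HeLa cells stably expressing the EGFP-705 splicing reporter; % of control where 0% means no effect.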 The gist of the method: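 HeLa cells stably carrying EGFP interrupted by mutant beta-globin IVS2-705 intron (CMV-driven) were seeded at 500 cells/well, treated next day with compound for 2 days at 37C; corrected splicing restores EGFP, read as total peak GFP intensity per well.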

Test [5] can be described thus: qHTS Assay for Lipid Storage Modulators (AID 1519; calls by dose curve; also: potency is read from the fitted curve at half-maximal effect; as to activity change, negative = inhibition: % is scaled to controls: 0 for no effect and ±100 for the full control effect). The settings on record: Drosophila S3 cells, BODIPY lipid droplet/cell ratio, laser cytometry, cells loaded with oleic acid. The gist of the method:
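Cells seeded at 5,000 per well were treated with compounds over a concentration series and loaded with oleic acid (400 uM, as added). Lipid droplet fluorescence (488 nm excitation, 500-530 nm channel) was read by laser-scanning cytometry and normalized to 20 uM Triacsin C.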

Test [6] addresses DNA dC->dU-editing enzyme APOBEC-3G (Homo sapiens) (UniProt Q9HC16). The test is described as follows: qHTS for inhibitors of Vif-A3G interactions: Validation (AID 588379). Also: 0% is about no effect. The gist of the method: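 HeLa cells stably expressing Vif and A3G-eYFP, 700 cells/well, incubated overnight at 37 deg C, then exposed to compound overnight at 37 deg C. Inhibition of Vif-mediated degradation read as increased yellow fluorescence (Ex 488/Em 500-530) by laser-scanning cytometry.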

Setting [7] is: measured here: cell count channel max response.
Setting [8] is: measured here: lipid channel max response.

Cytochrome P450 3A4 (Homo sapiens), sequence (P08684 whole entry, looked up): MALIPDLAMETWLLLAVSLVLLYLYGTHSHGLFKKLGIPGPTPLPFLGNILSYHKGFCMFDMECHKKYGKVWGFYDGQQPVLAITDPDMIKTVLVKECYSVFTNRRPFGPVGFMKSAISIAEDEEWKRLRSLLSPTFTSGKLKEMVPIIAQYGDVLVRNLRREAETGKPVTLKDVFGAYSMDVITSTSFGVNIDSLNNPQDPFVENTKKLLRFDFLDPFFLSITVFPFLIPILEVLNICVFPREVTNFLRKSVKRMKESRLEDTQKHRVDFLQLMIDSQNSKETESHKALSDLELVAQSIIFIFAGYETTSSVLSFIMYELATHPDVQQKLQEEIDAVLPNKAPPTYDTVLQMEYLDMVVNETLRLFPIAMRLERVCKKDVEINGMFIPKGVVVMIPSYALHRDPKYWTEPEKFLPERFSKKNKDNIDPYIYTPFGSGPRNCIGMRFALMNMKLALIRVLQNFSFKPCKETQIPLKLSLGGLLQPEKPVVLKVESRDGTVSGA
DNA dC->dU-editing enzyme APOBEC-3G (Homo sapiens), sequence (Q9HC16 whole entry, looked up): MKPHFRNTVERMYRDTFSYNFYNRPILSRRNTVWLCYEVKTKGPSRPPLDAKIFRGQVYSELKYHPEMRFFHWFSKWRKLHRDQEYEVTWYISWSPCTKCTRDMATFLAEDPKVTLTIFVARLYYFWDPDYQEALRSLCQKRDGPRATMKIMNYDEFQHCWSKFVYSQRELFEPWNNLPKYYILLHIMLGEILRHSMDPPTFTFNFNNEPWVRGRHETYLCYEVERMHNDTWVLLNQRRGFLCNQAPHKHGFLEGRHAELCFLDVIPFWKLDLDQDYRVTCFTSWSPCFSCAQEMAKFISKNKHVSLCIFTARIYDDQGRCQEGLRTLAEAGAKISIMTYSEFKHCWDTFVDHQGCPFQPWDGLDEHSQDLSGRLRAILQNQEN

As for `COc1cc(C2c3cc4c(cc3C(OC(C)=O)[C@H]3COC(=O)C23)OCO4)cc(OC)c1OC` (some centres undefined), the Potency entry in test [1] is “inactive and 1.26 µM (active)”. Moreover, the Potency entry in test [2], in test [3] and in test [4] was “inactive” throughout. Further, the activity change, negative = inhibition in test [5] (at 57.5 µM (top of the series)) is 0.38% (inactive) and 4.56% (inactive). In addition, the max response was 26.1% and 10% in test [5] (setting [7]); 22.6% and 16.4% in test [5] (setting [8]).
`CNC1[C@@H](O)C(OC2C(N)C[C@H](N)[C@@H](O[C@@H]3OC(C(C)O)C(O)C(O)C3N)C2O)OC[C@]1(C)O` (some centres undefined): the Potency in test [1] was 20 µM (active). The Potency result in test [2], in test [3] and in test [4] was “inactive” in each case. For the same compound, the activity change, negative = inhibition in test [5] (at 57.5 µM (top of the series)) is 8.52% (inactive). The values for the max response in test [5] (setting [7]) and in test [5] (setting [8]) were 15% and 24.5%, respectively.
Regarding `CCCCCCC(C)OC(=O)COc1ccc(Cl)cc1Cl` (centres undefined), the Potency entry in test [1], in test [3] and in test [4] was “inactive” each time. Besides, the activity change, negative = inhibition in test [5] (at 57.5 µM (top of the series)) is 1.06% (inactive). For the same compound, the max response in test [5] (setting [7]) worked out at 1.5%; in test [5] (setting [8]), 2.82%.
Turning to `CCC(C)C(=O)O[C@@H]1C[C@@]2(C)C(c3ccoc3)OC(=O)CC23OC2(C)O[C@@]14[C@@]1(C)C(CC(=O)OC)C5(C)CC1(O)C(O)(C5OC(=O)C1(C)OC1C)C(OC(C)=O)[C@@]34O2` (some centres undefined), in test [1], the Potency is 1 µM (active). The Potency result in test [2], in test [3] and in test [4] was “inactive” each time. Further, the activity change, negative = inhibition in test [5] (at 57.5 µM (top of the series)) was 5.34% (inactive). Further, the max response in test [5] (setting [7]) was -2.48%; in test [5] (setting [8]), 2.6%.
Regarding `C=C[C@H]1CN2CC[C@H]1C[C@H]2c1[nH]c2ccccc2c1CCO`, the Potency result in test [2] was “inactive”. Besides, in test [5] (at 57.5 µM (top of the series)), the activity change, negative = inhibition is 2.01% (inactive). In addition, the max response in test [5] (setting [7]) was -5.69%; in test [5] (setting [8]), -2.67%. Further, the call in test [6] was inactive.
On to `CC(C)c1ccc2c(c1O)CCC1C3=C(CC[C@]21C)C(=O)OC3` (some centres undefined), for which the Potency in test [1] is 15.8 µM (active). Also, the Potency result in test [2], in test [3] and in test [4] was “inactive” throughout. Moreover, in test [5] (at 57.5 µM (top of the series)), the activity change, negative = inhibition is 1.46% (inactive). Also, the max response in test [5] (setting [7]) was -9.02%; in test [5] (setting [8]) it was -0.042%.
As to `CC(=O)OC1C[C@@]2(C)C(c3ccoc3)C[C@H]3O[C@@]32[C@@]2(C)C(=O)C(O)=C3C(C)(C)C(=O)C=C[C@]3(C)C12` (some centres undefined), the results for the Potency in test [1] and in test [5] were 0.398 µM (active) and 15.8 µM (active), respectively. The Potency entry in test [2], in test [3] and in test [4] was “inactive” throughout. The max response is -2.69% in test [5] (setting [7]) and -67.6% in test [5] (setting [8]).
In the case of `CC(=O)O.CC(=O)O.[Cd]`, the Potency entry in test [1], in test [3] and in test [4] was “inactive” throughout. In addition, the activity change, negative = inhibition in test [5] (at 57.5 µM (top of the series)) was 4.11% (inactive). The results for the max response in test [5] (setting [7]) and in test [5] (setting [8]) were 7.92% and 9.61%, respectively.
For `COC1=CC2C3Cc4ccc(OC)c(O)c4[C@]2(CCN3C)CC1=O` (some centres undefined), the Potency result in test [1], in test [3] and in test [4] was “inactive” throughout. Moreover, the activity change, negative = inhibition in test [5] (at 57.5 µM (top of the series)) is 4.04% (inactive). The figures for the max response in test [5] (setting [7]) and in test [5] (setting [8]) were -5.63% and 0.618%, respectively.
For the compound `C=C1C/C(=C/C)C(=O)O[C@@H]2CCN3CC=C(COC(=O)[C@]1(C)O)[C@@H]23`, the Potency in test [1] is 15.8 µM (active). For the same compound, the Potency result in test [2] was “inactive”. The activity change, negative = inhibition in test [5] (at 57.5 µM (top of the series)) was 3.16% (inactive). The max response in test [5] (setting [7]) was determined as 6.54%; in test [5] (setting [8]) it was 10.1%. In test [6], the compound was called inactive.
For the compound `CC(C)Nc1nc(Cl)nc(NC(C)C)n1`, the Potency entry in test [1] and in test [3] was “inactive” each time. Besides, the activity change, negative = inhibition in test [5] (at 57.5 µM (top of the series)) was 3.35% (inactive). The max response is 5.6% in test [5] (setting [7]) and 10.8% in test [5] (setting [8]).
Turning to `CC1(C)C(=O)C=C[C@@]2(C)C1CC(O)[C@]1(C)C2CC[C@@]2(C)C(c3ccoc3)OC(=O)C3O[C@]312` (some centres undefined), the Potency in test [1] was 3.98 µM (active). Further, the Potency result in test [2] and in test [3] was “inactive” each time. In addition, in test [5] (at 57.5 µM (top of the series)), the activity change, negative = inhibition is -4.48% (inactive). The max response in test [5] (setting [7]) is 13.8%; in test [5] (setting [8]), 11.5%.
On to `Cc1[nH]c2ccccc2c1CN(C)C`, for which the Potency in test [1] is 12.6 µM (active). The Potency result in test [2], in test [3] and in test [4] was “inactive” throughout. Also, the activity change, negative = inhibition in test [5] (at 57.5 µM (top of the series)) is 11.5% (inactive). Besides, the max response in test [5] (setting [7]) is 9.14%; in test [5] (setting [8]) it was 21.3%.
As for `C=C(C)C1CNC(C(=O)O)C1CC(=O)O` (centres undefined), the Potency entry in test [1], in test [3] and in test [4] was “inactive” each time. Further, the activity change, negative = inhibition in test [5] (at 57.5 µM (top of the series)) was 6.75% (inactive). For the same compound, the max response stood at 5.93% in test [5] (setting [7]) and 13% in test [5] (setting [8]).
With `CC1=C2CCC3C4CCC(=O)[C@@]4(C)CCC3[C@]2(C)CCC1=O` (some centres undefined), the Potency in test [1] was 5.01 µM (active). For the same compound, the Potency result in test [2] and in test [4] was “inactive” each time. In addition, the activity change, negative = inhibition in test [5] (at 57.5 µM (top of the series)) is 7.19% (inactive). Moreover, the results for the max response in test [5] (setting [7]) and in test [5] (setting [8]) were 5.35% and 8.56%, respectively.
With `COc1cc([C@H]2c3cc4c(cc3[C@@H](O)[C@@H]3COC(=O)[C@H]23)OCO4)cc(OC)c1OC`, the activity change, negative = inhibition in test [5] (at 25.7 µM (top of the series)) is -6.44% (inactive). Besides, the max response in test [5] (setting [7]) was -10.2%; in test [5] (setting [8]) it was -15%.
As for `c1cc2c(cc1C1OC[C@@H]3C(c4ccc5c(c4)OCO5)OCC13)OCO2` (some centres undefined), in test [1], the Potency was 0.0794 µM (active). The Potency entry in test [2], in test [3] and in test [4] was “inactive” each time. In addition, the activity change, negative = inhibition in test [5] (at 57.5 µM (top of the series)) is 7.47% (inactive). The max response was 12.5% in test [5] (setting [7]) and 26% in test [5] (setting [8]).
`COC1C(O)C(OC2CC[C@]3(C=O)C4C(OC(C)=O)C[C@@]5(C)C(C6=CC(=O)OC6)CC[C@]5(O)C4CC[C@]3(O)C2)OC(C)C1OC(C)=O` (some centres undefined): the Potency result in test [1] and in test [3] was “inactive” in each case. Further, the activity change, negative = inhibition in test [5] (at 57.5 µM (top of the series)) is 4.28% (inactive). Further, the max response in test [5] (setting [7]) is 10%; in test [5] (setting [8]) it was 17.4%.
